Test results as given in PubChem BioAssay (Tox21).
Results filed as inconclusive are left out. Calls of active or inactive are those of the source. Calls follow the shape of the dose curve; as a rule, active = well fitted inhibition curve with a large enough effect in the repeat runs; inconclusive = weak or mixed curves; inactive = no such curve, though single readings can be large or run the other way.

Each compound was assayed against Cytochrome P450 2D6 (Homo sapiens) (UniProt P10635) (assay: Cytochrome P450 Family 2 Subfamily D Member 6 (CYP2D6) small molecule antagonists: luciferase reporter qHTS assay (AID 1671196; also: nearly all actives have a fitted effect of over 50% in size)). Conditions: P450-Glo CYP2D6 enzyme assay, luciferin luminescence, 1 h; series mostly up to 115 µM; activity change, negative = inhibition: at the top concentration.
Method in brief: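 Luminogenic proluciferin substrate, CYP2D6 enzyme; 10 min RT preincubation with compound, NADPH regeneration system added, 1 h RT. Stop/detection reagent, 20 min RT, luminescence read (RLU). Signal proportional to CYP activity.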
% is scaled to controls: 0 for no effect and ±100 for the full control effect; potency is read from the fitted curve at half-maximal effect.

Chain of Cytochrome P450 2D6 (Homo sapiens) (P10635 whole entry, looked up): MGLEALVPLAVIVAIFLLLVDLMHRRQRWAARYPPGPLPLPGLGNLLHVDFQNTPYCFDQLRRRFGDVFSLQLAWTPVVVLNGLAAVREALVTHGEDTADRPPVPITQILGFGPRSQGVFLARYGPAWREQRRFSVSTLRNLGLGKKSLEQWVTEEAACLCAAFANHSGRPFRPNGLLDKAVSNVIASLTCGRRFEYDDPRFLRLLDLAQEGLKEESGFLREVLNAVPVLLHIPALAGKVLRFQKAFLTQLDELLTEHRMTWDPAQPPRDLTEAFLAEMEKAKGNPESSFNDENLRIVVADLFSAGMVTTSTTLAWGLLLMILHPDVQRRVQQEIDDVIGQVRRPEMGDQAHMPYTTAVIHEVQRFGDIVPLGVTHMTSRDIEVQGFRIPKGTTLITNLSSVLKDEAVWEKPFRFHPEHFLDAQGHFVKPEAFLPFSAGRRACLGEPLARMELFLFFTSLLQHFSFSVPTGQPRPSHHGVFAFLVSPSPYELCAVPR

| Structure (SMILES) | activity change, negative = inhibition | Potency |
| --- | --- | --- |
| CCN(CC)C(=O)N(CC)CC | -10.7% (inactive) | – |
| CCCCCCC | -12.2% (inactive) | – |
| C[C@@H](N)C(=O)O | 0.368% [at 53 µM] (inactive) | – |
| O=C(CCCl)NCc1ccccc1 | -3.15% [at 53 µM] (inactive) | – |
| CC(C)O | 3.14% (inactive) | – |
| CC(C)=CCCC(C)CCOC=O (stereo not drawn) | -13.8% (inactive) | – |
| OCCN(CCO)c1ccccc1 | -8.45% (inactive) | – |
| CCOC(=O)CS | -5.57% (inactive) | – |
| CN(C)C(=O)NC1(c2ccccc2)CCN(CCC[C@]2(c3ccc(Cl)c(Cl)c3)CCCN(C(=O)c3ccccc3)C2)CC1 | – | 3.79 µM (active) |
| CC1(O)CSC(C)(O)CS1 (stereo not drawn) | -13.6% (inactive) | – |
| O=c1[nH]cnc2c1ncn2[C@@H]1O[C@H](CO)[C@@H](O)[C@H]1O | -0.857% [at 53 µM] (inactive) | – |
| CN(C)CCOc1ccccc1Cc1ccccc1 | -96.2% [at 53 µM] (inactive) | – |
| CCN(CC)CCNC(=O)COc1ccc(Cl)cc1 | – | 12.3 µM (active) |
| C=CCCCCCCCCO | -1.27% (inactive) | – |
| N#Cc1ccc(C(c2ccc(C#N)cc2)n2cncn2)cc1 | -13.9% [at 53 µM] (inactive) | – |
| CCCCCCCCOC(=O)CCCCCCCCC(=O)OCCCCCCCC | -0.818% (inactive) | – |
| CCCCCCOc1ccc(N)cc1 | – | 35.6 µM (active) |

| Structure (SMILES) | activity change, negative = inhibition | Potency |
| --- | --- | --- |
| CCCC1CCC(=O)O1 (stereo not drawn) | -3.94% (inactive) | – |
| CC1(C)C(=O)N(Cl)C(=O)N1Br | -13.5% (inactive) | – |
| c1ccc(CN(CC2=NCCN2)c2ccccc2)cc1 | – | 1.38 µM (active) |
| CCCCOc1cc(C(=O)NCCN(CC)CC)c2ccccc2n1 | – | 13.8 µM (active) |
| COC(=O)c1ccc(OC)cc1 | -4.05% (inactive) | – |
| Cc1nc(N)nc(N)c1-c1ccc(Cl)c(Cl)c1 | – | 2.19 µM (active) |
| Oc1ccccc1F | -5.08% (inactive) | – |
| O=C(O)c1ccccc1Nc1cc(Cl)ccc1C(=O)O | – | 1.51 µM (active) |
| C[C@]12C(=O)OC(=O)[C@H]1[C@H]1C=C[C@@H]2C1 | 0.825% (inactive) | – |
| COC(C)CCO (stereo not drawn) | -22.4% (inactive) | – |
| Cc1cccc(C)c1NC(=O)CN1CCCCCC1 | – | 12.3 µM (active) |
| Clc1cccc(-c2cc(Cl)cc(Cl)c2)c1 | -4.44% (inactive) | – |
| C=CC1CO1 (stereo not drawn) | -0.987% (inactive) | – |
| CCCOc1ccc2c(c1)CC[C@@H]1[C@@H]2CC[C@]2(C)C(OC)CC[C@@H]12 (stereo partly drawn) | – | 15.5 µM (active) |
| CS(=O)(=O)c1ccc([C@@H](O)[C@@H](CF)NC(=O)C(Cl)Cl)cc1 | -13.2% [at 53 µM] (inactive) | – |
| CC(Oc1c(Cl)cccc1Cl)C1=NCCN1 (stereo not drawn) | – | 4.9 µM (active) |

Each compound was assayed against Cytochrome P450 2C19 (Homo sapiens) (UniProt P33261) (assay: Cytochrome P450 Family 2 Subfamily C Member 19 (CYP2C19) small molecule antagonists: luciferase reporter qHTS assay (AID 1671197; also: nearly all actives have a fitted effect of over 65% in size)). Conditions: P450-Glo CYP2C19 enzyme, luciferin luminescence, 1 h; series mostly up to 115 µM; activity change, negative = inhibition: at the top concentration.
Method in brief: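 Quantitative high-throughput screen of the Tox21 library using CYP2C19 with proluciferin substrate. Reaction: NADPH regeneration, 37C, 1 h, after 10 min compound preincubation at room temperature. Readout: luminescence.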

Chain of Cytochrome P450 2C19 (Homo sapiens) (P33261 whole entry, looked up): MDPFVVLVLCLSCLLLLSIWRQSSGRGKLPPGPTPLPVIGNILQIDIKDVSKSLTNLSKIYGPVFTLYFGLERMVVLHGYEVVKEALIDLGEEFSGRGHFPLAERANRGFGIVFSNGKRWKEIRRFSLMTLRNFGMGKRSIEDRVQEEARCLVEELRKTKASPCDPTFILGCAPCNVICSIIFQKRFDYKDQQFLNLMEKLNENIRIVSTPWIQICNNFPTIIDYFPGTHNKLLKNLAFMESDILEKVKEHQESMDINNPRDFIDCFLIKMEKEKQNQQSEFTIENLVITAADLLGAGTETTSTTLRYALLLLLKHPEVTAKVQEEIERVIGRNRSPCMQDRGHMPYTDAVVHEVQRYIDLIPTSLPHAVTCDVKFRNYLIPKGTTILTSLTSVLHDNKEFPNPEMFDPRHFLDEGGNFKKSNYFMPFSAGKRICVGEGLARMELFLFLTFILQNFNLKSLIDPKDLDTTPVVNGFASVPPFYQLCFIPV

| Structure (SMILES) | Potency | activity change, negative = inhibition |
| --- | --- | --- |
| CC1CN(c2ccccc2)NC1=O (stereo not drawn) | 12.6 µM (active) | – |
| CC(C)=CCC[C@](C)(O)[C@@H]1CC=C(C)CC1 | 5.03 µM (active) | – |
| CCc1cc2cc(OC)c(OC)cc2c(Cc2ccccc2)n1 | 17.4 µM (active) | – |
| O=S(=O)(O)C(F)(F)F | – | -22.5% (inactive) |
| C=CC(C)(O)CC/C=C(\C)CCC=C(C)C (stereo not drawn) | 17.8 µM (active) | – |
